Laboratory results published in PubChem BioAssay (NCI).
About 79,000 compounds went through this panel and 15% of them were active in at least one assay; those are over-represented in the sample as a whole. The source made the active and inactive calls. Rule as the data show it: active = growth inhibition above about 70%; inactive = the rest.

test: NCI Yeast Anticancer Drug Screen. Data for the sgs1 mgt1 strain (AID 161);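 also: 0% = growth of cultures given vehicle only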; conditions: S. cerevisiae sgs1 mgt1 strain, at 50.0 µM, active compounds read high
How it was run: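 Test agents were incubated with a DNA-repair-mutant yeast strain. Growth was then read and compared against vehicle-treated controls.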

Structure (SMILES)	growth inhibition
CN(C)C(C)(C)CC(C)(C)C	15.7% (inactive)
COc1ccccc1N=Nc1c(O)ccc2cc(S(=O)(=O)O)ccc12	6.75% (inactive)
Sc1ccc(Nc2c3ccccc3nc3ccccc23)cc1	14.9% (inactive)
CN(C)CCN(C)CC(C)(C)C(=O)/C=C/c1ccc(Cl)cc1	9% (inactive)
OCC(O)C(O)C(O)C(O)/C=N/O (stereo not drawn)	-6.4% (inactive)
O=C(CC(=O)c1ccccc1O)c1ccccc1	34.4% (inactive)
Cc1cccc([N+](=O)[O-])c1Cl	-36.5% (inactive)
CCN(CC)CCNc1ccc(CO)c2sc3ccccc3c(=O)c12	-10.8% (inactive)
CC1CCC(C(=O)O)N1 (stereo not drawn)	1.7% (inactive)
CC(C)(N)COS(=O)(=O)O	-7.95% (inactive)
Oc1ccccc1O	8.85% (inactive)
CCCCN(CCCC)CCCO	-11.3% (inactive)
O=C(CCl)Nc1ccc2c(c1)C(=O)c1ccc(NC(=O)CCl)cc1C2=O	4.15% (inactive)
CC(=O)Cc1cc(-c2cc(CC(C)=O)[nH]n2)n[nH]1	-24.1% (inactive)
CCCC(C)OCC(=O)O (stereo not drawn)	1.55% (inactive)
CC(=O)Oc1ccc(Br)cc1C(=O)O	-9.7% (inactive)
CN(C)C(=O)Oc1cccc([N+](C)(C)C)c1	5.95% (inactive)
N#CCCc1ccc(O)cc1	-34.9% (inactive)
CCOc1ccc(Br)cc1/C=N\N=C\c1cc(Br)ccc1OCC	-1.65% (inactive)

Structure (SMILES)	growth inhibition
Cc1ccccc1N=C(c1ccccc1)C1C(=O)c2ccccc2C1=O	42.2% (inactive)
Cc1ccc(O)c(C(=O)c2ccccc2)c1	12.5% (inactive)
O=C1NC(=O)C2C(=O)NC(=O)C1C21CCc2ccccc21 (stereo not drawn)	-23.5% (inactive)
O=C(/C=C\c1ccc(O)cc1)c1ccccc1	45.9% (inactive)
CC1SC(N)=NC1=O (stereo not drawn)	0.25% (inactive)
O=C1OC(=O)C2C1C1(Cl)C(Cl)=C(Cl)C2(Cl)C2C(=O)OC(=O)C21 (stereo not drawn)	17.9% (inactive)
CC(C)CCCC(=O)O	-1.25% (inactive)
O=S(=O)(O)c1ccc(O)c2ccccc12	0% (inactive)
COc1ccc(C2OC(N)=C(O)C2=O)cc1OC (stereo not drawn)	-14.4% (inactive)
Cc1cc(O)ccc1O	7% (inactive)
N#Cc1c(N)sc(=S)c2c1CCCC2	29.4% (inactive)
Nc1ccc(N)c([N+](=O)[O-])c1	-27.3% (inactive)
CC1(C)OC(=O)C(c2ccsc2)C(=O)O1	-20.4% (inactive)
C[N+](C)=c1ccc2nc3c(cc(Nc4ccccc4)c4ccccc43)oc-2c1	30.1% (inactive)
O=C(O)C(O)c1ccccc1 (stereo not drawn)	-5.7% (inactive)
COCCOCCCl	-12.5% (inactive)
COc1cccc(Sc2ccc([N+](=O)[O-])c3no[n+]([O-])c23)c1	90.2% (active)
CCCCC1(CC)COC(CCC)OC1 (stereo not drawn)	12.7% (inactive)
CC(=O)Nc1cccc(NC(C)=O)n1	1.25% (inactive)
